Screens: PubChem, National Center for Advancing Translational Sciences (NCATS)
Rango complex inh: qHTS Assay for Inhibitors of Rango (Ran-regulated importin-beta cargo) - Importin beta complex formation | Rango CFP/YFP FRET sensor + importin beta, 45 min | Potency, µM (series often up to 92.2 µM), for inactives: at the highest dose inhibition of complex formation | 340,000 compounds, 0.031% hits; calls by dose curve;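 note: 0% = DMSO wells and 100% = buffer wells lacking importin beta; nearly all actives have a fitted effect of over 15% in size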
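FRET biosensor (snurportin 1 IBB flanked by EYFP and cerulean), 50 nM, with compound 5 min, then 0.125 microM importin beta in PBS, 1 mM DTT, 0.02% Tween-20, 0.1% BSA. CFP/YFP ratio read after 45 min at room temperature; pre-read flags interference.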
Chronic BCR inh: qHTS Assay to Find Inhibitors of Chronic Active B-Cell Receptor Signaling; ABC-DLBCL IkBa-CBG/CBR reporter, luminescence ratio, 4 h; 340,000 compounds, 0.05% hits; Potency, µM (top dose mostly 46.1 µM), for inactives: top-dose activity change, negative = inhibition, usual class: inhibitors; active = well fitted inhibition curve with a large enough effect in the signal ratio, with a control signal flat, not every such curve was filed as active; inconclusive = small, poorly fitted or top-dose-only effect, or effect the other way, or a change in a side signal; the % refers to the signal ratio;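 note: plate controls were basal doxycycline-induced cells for no effect and cells given 10 µM MG132 for full effect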
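Compounds up to 46 uM were incubated four hours with TMD8 cells whose green CBG68 luciferase is fused to IkappaBalpha; red CBR luminescence normalised the signal, and concentration-effect curves were fitted to fusion, red and ratio data.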
Rango dissoc inh: qHTS Assay for Inhibitors of RanGTP induced Rango (Ran-regulated importin-beta cargo) - Importin beta complex dissociation | 340,000 compounds, 0.071% hits | Biochemical FRET Rango-importin beta, RanGTP-induced dissociation | Snurportin-1 (Homo sapiens) + GTP-binding nuclear protein Ran (Homo sapiens) + Importin … | Potency, µM (doses to about 46.1 µM), without a hit: at the highest dose activity change, negative = inhibition; calls by dose curve; note: % of control where 0% means no effect; nearly all actives have a fitted effect of over 45% in size
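Quantitative HTS using a FRET biosensor: 0.1 uM Rango, 0.25 uM importin beta, 0.6 uM Ran, 2 mM GTP, 0.2 uM RCC1 final, PBS with DTT, Tween-20 and BSA. Post-read taken 45 min after Ran addition.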
Tb PFK inh: qHTS Assay to Find Inhibitors of T. brucei phosphofructokinase; ATP-dependent 6-phosphofructokinase (Trypanosoma brucei brucei), O15648; T. brucei PFK, ADP-Glo luminescence; Potency, µM (highest dose often 57.5 µM), for the others: at the highest dose activity, negative = inhibition, actives largely listed as inhibitors; 330,000 compounds, 0.17% hits;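 note: 0% = uninhibited 1x PFK enzyme wells and -100% = no-enzyme wells; nearly all actives have a fitted effect of over 60% in size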
Target sequence (O15648 whole entry, looked up): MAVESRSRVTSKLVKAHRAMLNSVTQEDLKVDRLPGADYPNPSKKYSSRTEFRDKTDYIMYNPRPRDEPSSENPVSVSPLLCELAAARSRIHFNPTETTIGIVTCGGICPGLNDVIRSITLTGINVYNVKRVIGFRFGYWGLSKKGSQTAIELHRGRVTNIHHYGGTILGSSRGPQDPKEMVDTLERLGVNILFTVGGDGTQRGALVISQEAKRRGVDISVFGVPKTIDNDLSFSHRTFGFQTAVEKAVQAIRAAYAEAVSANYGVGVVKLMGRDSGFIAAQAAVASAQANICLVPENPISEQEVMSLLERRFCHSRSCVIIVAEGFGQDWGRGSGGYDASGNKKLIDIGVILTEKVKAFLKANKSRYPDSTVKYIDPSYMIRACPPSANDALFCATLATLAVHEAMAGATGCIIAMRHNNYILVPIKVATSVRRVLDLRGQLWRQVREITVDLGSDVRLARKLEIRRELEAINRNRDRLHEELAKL
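Luminescent ADP detection (ADP-Glo, two-step: ATP depletion then ADP-to-ATP conversion for luciferase) reported PFK activity after 45 min room-temperature reaction of 1.25 nM enzyme with 0.5 mM F6P and 0.1 mM ATP at pH 8.0.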
Luc counter: Counterscreen for Luciferase (Kinase-Glo TM) Inhibition | Luciferin 4-monooxygenase (Photuris pensylvanica), Q27757 | Kinase-Glo luciferase, ATP luminescence, 8 min | Potency, µM (doses to about 38.3 µM), for inactives: top-dose activity change, negative = inhibition, most hits filed as inhibitors | 200,000 compounds, 0.28% hits; note: % is set by controls: 0 for no effect and ±100 for the full control effect; nearly all actives have a fitted effect of over 60% in size
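Recombinant Kinase-Glo luciferase, 10 uM ATP (linear range), luciferin; imidazole pH 7.2 / KCl / MgCl2 / Tween / BSA buffer; 8 min RT; luminescence.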
LMNA splice mod: qHTS Assay for Modulators of Lamin A Splicing; HeLa LMNA splicing GFP/RFP minigene ratio, 48 h; Potency, µM (top dose mostly 46.1 µM), inactives show at the top dose ratio change, negative = inhibition, actives largely listed as inhibitors; 200,000 compounds, 0.01% hits; AID 1487, 2009; active = well fitted inhibition curve with a large enough effect in the signal ratio, with a control signal flat, not every such curve was filed as active; inconclusive = small, poorly fitted or top-dose-only effect, or effect the other way, or a change in a side signal; the % refers to the signal ratio; note: % is set by controls: 0 for no effect and ±100 for the full control effect
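S3 HeLa stable clones carrying a lamin A-EGFP splicing minigene plus DsRed2 were seeded at 600 cells/well in Opti-MEM with 2% FBS, pin-dosed and incubated 48 h at 37°C. Acumen cytometry (488 nm) gave the GFP/RFP total-intensity ratio.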
The depositor's hits bear a star; i = inactive; ? = inconclusive; / = no result shown; ! = not active in a repeat; [ ] = remark or other dose. This is a sample that favours compounds with a hit; in the whole collection about 0.44% have one here. Unless noted, calls come from the whole dose curve; as a rule, active = well fitted curve in the direction sought with a large enough effect; inconclusive = small, poorly fitted or top-dose-only effect, or another doubt; inactive = no such curve, though single readings can be large; an effect the other way counts as inactive or inconclusive. Potency is the fitted concentration of half-maximal effect.

SMILES	Rango complex inh	Chronic BCR inh	Rango dissoc inh	Tb PFK inh	Luc counter	LMNA splice mod
COC(=O)C(C)Oc1ccc2c(c1)O/C(=C\c1ccco1)C2=O (stereo not drawn)	?	1%	21µM*	9%	/	/
COc1ccc(OCc2cc(/C=N\NC(=O)c3ccccc3)ccc2OC)cc1	0%	?	0%	0%	/	/
Cc1occc1C(=O)Nc1ccc2c(c1)CCC2	1%	?	-12%	-4%	13µM*	-10%
O=C(Nc1ccc2c(c1)CCC2)c1ccc(Br)o1	9%	-4%	17%	0%	-21%	-10%
Cc1cc(C)c(NN=c2c(=O)c3ccccc3c2=O)c(C)c1	-3%	?	6%	-8%	-4%	9%
COc1ccc(OC)c(CCNC(=O)Cn2sc3nc(C)cc(C)c3c2=O)c1	/	?	/	2.4µM*	?	-1%
Fc1ccc(N2N=C(c3cccs3)CC2c2ccccc2)cc1 (stereo not drawn)	?	?	9.2µM*[inhibitor]	3%	0%	/
CCOc1ccc(/C=N/Nc2ccccn2)cc1	-1%	?	1%	-8%	10µM*	/
COc1ccc(Cn2c(=O)c3[nH]cnc3n(-c3ccccc3C)c2=O)cc1	-3%	16µM*	-6%	-2%	/	/
Cc1nn(-c2ccc(S(=O)(=O)O)cc2)c(O)c1N=Nc1ccc(-c2ccc(N=Nc3ccc4c(S(=O)(=O)O)cc(S(=O)(=O)O)c(N)c4c3O)c(O)c2)cc1O.[Cu].[Cu]	/	/	/	/	-25%[7.66 µM]	/
O=C1N=C(N2CCOCC2)S/C1=C\c1cccnc1	3%	4%	-1%	1%	-4%	11%[9.22 µM]
Cc1nnc(Cn2cnc3c2c(=O)n(C)c(=O)n3C)o1	-3%	12%	22%	-1%	/	/
CC(=O)Nc1ccc(Oc2cc(C#N)c(C#N)cc2N2CCCCCC2)cc1	7%	-5%	2%	5%	3%	?
CC(CN(C)Cc1ccccc1)OC(=O)c1ccc2c(c1)OCCO2 (stereo not drawn)	-1%	3%	-1%	-4%	5%	1%
Cc1ccc(S(=O)(=O)NNC(=O)Nc2ccc(Cl)c(Cl)c2)cc1	1%	?	-1%	-20%	0%	?
O=Nc1c2cc(-c3ccccc3)[nH]nc-2c2ccccc12	0%	?	2%	-2%	2.2µM*	/
O=c1c(=NNc2ccccc2Cl)c(=O)c2ccccc12	-1%	?	7%	3%	6.3µM*	?
CN=CC1=C(O)c2ccccc2C1=O	-2%	i	-9%	-5%	-1%	-3%
COc1ccc2c(c1)O/C(=C\c1ccco1)C2=O	?	?	?	-30%	/	/
Cc1cccc(-c2cc3c(N=O)c4ccccc4c-3n[nH]2)c1	4%	?	-2%	-4%	10µM*	/
CC(C)(C)OC(=O)N(Cc1ccccc1)Cc1cccc(OCc2cccc(NC(=O)C3CC3)c2)c1	1%	/	11%	/	/	/
Cc1ccc(S(=O)(=O)NC(C(=O)Oc2ccc3ccc(=O)oc3c2)c2ccccc2)cc1 (stereo not drawn)	?	1%	?	3%	-2%	-11%
Clc1cccc(OCCn2ccnc2)c1	5%	-2%	2%	27µM*	/	/
O=C(NCCN1CCCCC1)c1ccc(Oc2cc(Cl)cc(Cl)c2)o1	-2%	-8%	16µM*	11%	/	/
O=C(Nc1ccccc1C(=O)N/N=C/c1ccncc1)c1ccccc1	-2%	?	-10%	-16%	1.8µM*	/
SMILES	Rango complex inh	Chronic BCR inh	Rango dissoc inh	Tb PFK inh	Luc counter	LMNA splice mod
CCOc1ccc(/C=N/NC(=O)c2ccccc2NC(=O)c2ccc(OC)cc2)cc1	4%	?	17%	3%	?	-16%
Cc1ccc(-c2n[nH]c(=O)c3ccccc23)cc1S(=O)(=O)N(C)C	0%	-6%	-7%	2%	/	/
COc1ccc(C)c(-n2c(=O)n(Cc3ccccc3)c(=O)c3[nH]cnc32)c1	1%	?	1%	1%	/	/
O=c1c2[nH]c3ccc(Br)cc3c2ncn1Cc1ccncc1	3%	19%	-14%	0%	/	/
Cc1ccc2c(c1)c1nnc(SCC(=O)N3CCCc4ccccc43)nc1n2CC(=O)O	2%	-28%	4%	-20%	10µM*	6%[46 µM]
Cc1ccc(C(=O)CCCn2nnc(-c3cccnc3)n2)cc1C	2%	4%	17%	1%	3%	-5%
Cc1ccc(S(=O)(=O)NCCC(=O)Oc2ccc3ccc(=O)oc3c2)cc1	?	-6%	12µM*	-6%	/	/
Cc1ccc2c(c1)Cc1nc3ccccc3nc1-2	-4%	?	0%	-13%	8.9µM*	/
Cc1ccc(C)c(-n2c3nc(=O)n(C)c(=O)c-3cc3ccccc32)c1	?	5%	?	1%	/	/
COc1cc(OC)cc(C(=O)N/N=C/c2ccc(OC)c(COc3ccc(F)cc3)c2)c1	-1%	10µM*	0%	0%[0.46 µM]	0%	?
COc1cc(-c2ccc(N=Nc3ccc4c(S(=O)(=O)O)cc(S(=O)(=O)O)c(N)c4c3O)c(OC)c2)ccc1N=Nc1ccc2c(S(=O)(=O)O)cc(S(=O)(=O)O)c(N)c2c1O	/	/	/	/	10µM*!	-9%
O=Nc1ccc(NOC(=O)c2ccccc2)cc1	0%	0%	11%	-3%	10µM*	6%
CSc1ccccc1NC(=O)c1noc2c1CCC2	-3%	?	-6%	17µM*	1%	-10%
Cc1ccc(C(=O)Nc2ccc3c(c2)CCC3)o1	0%	-9%	-8%	4%	13µM*	-4%
Cc1c([N+](=O)[O-])c(C(=O)Nc2ccc3c(c2)OCCO3)nn1C	0%	?	16%	?	13µM*	0%
Cc1nn(C)c(C(=O)Nc2ccc3c(c2)OCO3)c1[N+](=O)[O-]	1%	-1%	-23%	1%	/	/
Oc1c(C=Nc2cccc3cccnc23)sc2ccccc12	/	?	/	?	10µM*	?
Cc1c(NS(=O)(=O)CC23CCC(CC2=O)C3(C)C)c(=O)n(-c2ccccc2)n1C (stereo not drawn)	-3%	5%	-13%	-3%	3%	2%
Cc1ccccc1C(=O)Nc1ccc(N2CCN(C)CC2)nc1	-5%	1%	-10%	-2%	-6%	15%[46 µM]
Cc1ccc(-c2cc3c(N=O)c4ccccc4c-3n[nH]2)cc1	1%	?	-1%	1%	10µM*	/
NNC(=O)c1cc2sccc2s1	-2%	18µM*	18%	3%	/	/
CCc1ccc(N/C(N)=N/c2nc(CSc3ccccn3)cc(=O)[nH]2)cc1	-3%	-1%	11%	0%	2%	/
